# Most compounds without a hit are left out; they make up all but 7.4% or so of the library.
# Luciferase inh = Photinus pyralis luciferase inhibition; Potency, µM (doses to about 115 µM), most hits filed as inhibitors; 76,000 compounds, 2.5% hits; purified P. pyralis luciferase, luminescence, biochemical; P08659; also: nearly all actives have a fitted effect of over 65% in size
# Target sequence (P08659 whole entry, looked up): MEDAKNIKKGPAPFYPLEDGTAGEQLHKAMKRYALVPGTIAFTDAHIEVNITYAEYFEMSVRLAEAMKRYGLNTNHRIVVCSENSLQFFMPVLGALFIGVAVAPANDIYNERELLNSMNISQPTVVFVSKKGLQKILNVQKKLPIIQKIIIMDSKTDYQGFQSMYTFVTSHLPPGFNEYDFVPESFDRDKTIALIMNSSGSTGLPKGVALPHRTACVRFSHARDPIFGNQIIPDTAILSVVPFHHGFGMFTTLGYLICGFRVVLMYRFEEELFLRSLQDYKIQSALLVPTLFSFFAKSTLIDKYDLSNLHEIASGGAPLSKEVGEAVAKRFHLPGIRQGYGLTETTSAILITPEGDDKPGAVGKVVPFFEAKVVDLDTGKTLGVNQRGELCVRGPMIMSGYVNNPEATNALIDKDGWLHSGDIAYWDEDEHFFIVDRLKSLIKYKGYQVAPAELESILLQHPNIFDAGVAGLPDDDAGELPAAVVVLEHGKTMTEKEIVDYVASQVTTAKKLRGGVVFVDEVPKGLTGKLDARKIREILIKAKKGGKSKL
#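 Purified 10nM P. pyralis luciferase with 10uM D-luciferin and 10uM ATP in 50mM Tris acetate pH 7.5, 10mM Mg acetate, 0.01% Tween-20, 0.05% BSA. qHTS titration; luminescence read by CCD imager.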
# HEK293 tox = HEK 293 cell cytotoxicity. HEK 293 viability, ATP luminescence (CellTiter-Glo), 48-72 h. Potency, µM (top dose mostly 115 µM), actives largely listed as inhibitors. 94,000 compounds, 6.6% hits; also: nearly all actives have a fitted effect of over 60% in size
#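 HEK 293 seeded at 250 cells/well receive compound via pintool. After 48 or 72 hr at 37 degree Celsius, 5% CO2 and 95% humidity, CellTiter-Glo is dispensed and luminescence read following 10 min at room temperature.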
# hNpr1 antagonist = blocks ANP-stimulated signaling of human Npr1 receptor; Potency, µM (series often up to 46.3 µM), usual class: inhibitors; P16066; 76,000 compounds, 1.6% hits; AID 1347048; HEK293 hNpr1 GloSensor cGMP, ANP-stimulated luminescence; calls by dose curve; also: nearly all actives have a fitted effect of over 60% in size
#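 HEK293 cells stably expressing human Npr1 and cGMP GloSensor pGS-40F, loaded 2 h with 2% GloSensor reagent, given compound 30 min at room temperature. Luminescence read before and 20 min after 0.1 nM hNppA.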
# 3T3 cytotox = cytotoxic compounds in NIH 3T3 cells; 94,000 compounds, 4.3% hits; NIH 3T3 viability, CellTiter-Glo ATP luminescence, 48-72 h; Potency, µM (highest dose often 96.7 µM), hits mostly inhibitors; also: nearly all actives have a fitted effect of over 55% in size
#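 Mouse fibroblast NIH 3T3 cells, 400 per well, received compound via pintool and were incubated for 48 or 72 hr prior to CellTiter-Glo ATP luminescence measurement.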
# HEK293 viab = counter-screen for SNCA expression inhibitors: cell viability; HEK-293-SNCA-luc viability, GF-AFC fluorescence, 24 h; Potency, µM (doses to about 57.1 µM), usual class: cytotoxic; 150,000 compounds, 0.12% hits; AID 1671193; also: nearly all actives have a fitted effect of over 30% in size
#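 Cytotoxicity counterscreen: after 24 h compound treatment of genome-edited SNCA-luciferase HEK-293 cells, live-cell protease substrate GF-AFC read by fluorescence after 30 min; activity scaled between DMSO (0%) and medium-only (-100%), curves Hill-fitted.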
# SNCA expr inh = inhibitors of alpha-synuclein (SNCA) gene expression; Potency, µM (highest dose often 57.2 µM), usual class: inhibitors; AID 1671194; HEK-293 SNCA-luciferase knock-in, luminescence, 24 h; 140,000 compounds, 0.17% hits; also: nearly all actives have a fitted effect of over 45% in size
# Hits are given with their value; i = inactive; ? = inconclusive; nt = no result given; [ ] = dose if it differs, or a comment. Unless noted, calls follow the shape of the dose curve; as a rule, active = well fitted curve in the direction sought with a large enough effect; inconclusive = small, poorly fitted or top-dose-only effect, or another doubt; inactive = no such curve, though single readings can be large; an effect the other way counts as inactive or inconclusive.
SMILES,Luciferase inh,HEK293 tox,hNpr1 antagonist,3T3 cytotox,HEK293 viab,SNCA expr inh
Clc1ccc(Oc2cccc(CN3CCN(C4CCNC4)CC3)c2)cc1 (stereo not given),i,28µM,i,28µM,i,i
CC(=O)Nc1ccc(S(=O)(=O)N2Cc3ccccc3OC3(CCN(C(=O)NC(C)C)CC3)C2)cc1,nt,i,nt,i,i,i
COc1ccc(-c2cc(C[C@H]3CNCC[C@H]3CC(=O)N3CCN(c4ccccc4)CC3)no2)cc1,i,40µM,i,25µM,i,i
COc1ccc(CN2C(=O)CO[C@H](c3ccc(NS(=O)(=O)c4ccc(F)cc4)cc3)[C@H]2CO)cc1,i,i,i,35.5µM,i,i
Cc1nc2cccnc2n1CC1CCCN(S(=O)(=O)c2cccc(F)c2)C1 (stereo not given),i,35µM,i,?,i,i
CCN1c2cc(C(=O)Nc3cc(C)cc(C)c3)ccc2C(=O)N2CCCCC21 (stereo not given),i,28µM,i,?,i[12.5 µM],i
O=C(c1cnccn1)N1CCCC1c1noc(CO)n1 (stereo not given),nt,i,nt,i,i,i
COCc1cc(C[C@H]2CNCC[C@H]2CC(=O)N2CCc3cc(OC)c(OC)cc3C2)no1,i,i,i,i,i,i
COc1ccc2nc([C@H]3CCN(Cc4ccncc4)C3)[nH]c2c1,i,i,i,i,i,i
CC(NC(=O)Cc1ccc(NC(=O)N2CCCCc3ccccc32)cc1)c1ccccc1 (stereo not given),nt,nt,nt,nt,i,i
O=[S+]([O-])(CCC(F)(F)F)N1CCN(Cc2ccccc2-c2cccnc2)CC1,nt,?,nt,?,i[12.5 µM],i
Cc1ccc(C(=O)NCc2ccnc3[nH]ccc23)cc1,?,i,i,i,i,i
Cc1cc(-c2cc3c(cn2)CN(Cc2ccccc2F)CCN3)ccn1,25.1µM,70.8µM,i,?,i,i
CC(=O)Nc1cccc2ccc(OCc3nnc(C(=O)N4CCC[C@@H]4c4ccc(Br)cc4)n3Cc3ccccc3)cc12,i,?,i,?,?,i
CC(C)Oc1cccc2c1c(NC(=O)C1CCCO1)nn2Cc1ccccc1 (stereo not given),i,45µM,i,?,i,i
COc1ccccc1C(=O)N1CCc2c(c(-c3nncn3Cc3ccccc3)nn2C)C1,nt,i,nt,i,i,i
Fc1ccc2c(c1)nc1n2[C@@H](CNCc2ccccn2)COC1,i,?,i,?,i,i
CN(C)c1cccc(Nc2cc3c(cn2)CN(Cc2ccccc2)CCN3)c1,22µM,28µM,?,45µM,?,i
O=C(c1cccc(Cl)c1)N1CCC(C(=O)N2CCC(c3nc4ncccc4[nH]3)CC2)CC1,nt,?,nt,i,i,i
Cn1ncc2c(C(=O)NCc3ccc(F)cc3)cc(-c3ccc(Cl)nc3)nc21,nt,39.8µM,nt,?,i,i
Fc1cccc(CN2CCNc3cc(Nc4ccccc4)ncc3C2)c1,32µM,40µM,i,45µM,?,i
C[S+](=O)([O-])c1cccc(-c2nnc3ccc(C(=O)NCCc4ccc(Cl)cc4)cn23)c1,nt,i,nt,i,i,i
COCC(=O)NCCNC(=O)c1cccc(-c2ccsc2)c1,nt,i,nt,i,?,i
O=C(NCc1cccs1)C1CCN(Cc2ccccc2-c2cccnc2)CC1,nt,?,nt,i,i[12.5 µM],i
CN(C)CCNC(=O)c1nc(-c2ccc(N3CCN(C)CC3)cc2)cc2c1ccn2C,?,?,i,7.9µM,?,?
Cc1nn(Cc2ccccc2)c(C)c1[C@@H]1C=C[C@@H](NS(=O)(=O)c2ccccc2)C1,i,?,i,?,i,?
CN(CC(=O)N1CCC(CCOc2ccc(F)cc2)C1)S(=O)(=O)c1cccs1 (stereo not given),i,50µM,?,?,i,i

# Source: PubChem BioAssay (National Center for Advancing Translational Sciences (NCATS))
